Among all 360,000 compounds or so, about 6,200 (1.7%) were called active.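 The calls were made as follows: active = inhibition of at least 50% at 20 µM; inactive = the rest.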 Only a selection was taken, and actives are over-represented in it overall.
Assay: Peg3 promoter-driven luciferase inhibitors, primary screen, cell-based, HeLa, luciferase luminescence (AID 588405)
Conditions: HeLa PEG-Prom luciferase reporter, overnight, at 20 µM, active compounds read high

Row | SMILES | inhibition
1 | COc1ccc(-c2oc3ncn(Cc4ccco4)c(=N)c3c2-c2ccc(OC)cc2)cc1 | 9.27% (inactive)
2 | COc1ccccc1CNC(=O)c1cc(-c2cc(Cl)ccc2C)n[nH]1 | 32.1% (inactive)
3 | CC(CC(=O)O)C(=O)c1ccc(Cl)c([N+](=O)[O-])c1 (stereo not drawn) | 1.7% (inactive)
4 | COC(c1ccccc1)(c1ccccc1)C(Oc1nc(C)cc(C)n1)C(=O)O (stereo not drawn) | 19% (inactive)
5 | C=CCn1c(C)cc(C2=NNC(=NCC)SC2)c1C | 106% (active)
6 | CCOC(=O)N1CCC(NC(=O)c2ccc3nc(N4CCOCC4)sc3c2)CC1 | 16.9% (inactive)
7 | COc1cccc(CNCCc2c[nH]c3ccccc23)c1OCc1ccccc1F | 92.7% (active)
8 | CCC(=O)Nc1nc(C)c(C(=O)Nc2cccc(Cl)c2)s1 | -28.7% (inactive)
9 | CCCN(CCC)CCNC(=O)c1cc2c(C)nc3ccccc3c2o1 | 18.8% (inactive)
10 | CSc1nc(N)c(C#N)c(-c2ccccc2Cl)c1C#N | 53.6% (active)
11 | COC(=O)c1ccc2nc(-c3ccc(OC)c(OC)c3)c(Cc3ccccc3)n2c1 | -21.6% (inactive)
12 | COc1cccc(-c2cc(NC(C)=O)c3ncc(-c4cccc(C(C)=O)c4)n3c2)c1 | -9.41% (inactive)
13 | Cc1nc(C(F)(F)F)ccc1C(=O)N1CCC1(C)C(=O)NS(=O)(=O)c1ccccc1 (stereo not drawn) | 11.6% (inactive)
14 | CCCS(=O)(=O)NC(=O)C1(C)CCN(C(=O)c2sccc2C)C1 (stereo not drawn) | -4.46% (inactive)
15 | CC(C)(C)C(=O)N(Cc1ccccc1)c1ccccn1 | -2.77% (inactive)
16 | Cc1cccc(C)c1-n1nnnc1C(CCc1ccccc1)N1CCN(C/C=C/c2ccccc2)CC1 (stereo not drawn) | 4.21% (inactive)
17 | Cc1cc(C(=O)N2CCCC2(C)C(=O)O)c(C)o1 (stereo not drawn) | -4.99% (inactive)
18 | Cc1ccc(-c2nn(C(C)(C)C)c3ncnc(N)c23)cc1 | 55.2% (active)
19 | CCCCc1cc2c(s1)CCCC/C2=N/O | 6.83% (inactive)
20 | OC[C@H]1O[C@@H](c2nc(-c3nc(-c4ccc(F)cc4)no3)cs2)[C@H](O)[C@@H](O)[C@H]1O | -42.8% (inactive)

Row | SMILES | inhibition
21 | CCc1nc2c(OCCOc3ccccc3)cccn2c1N(C)C(=O)c1cccs1 | 30.3% (inactive)
22 | COc1ccc(Cl)cc1C=CC=NNC(=O)c1ccncc1 | 97% (active)
23 | O=C1C=C(c2ccc(Cl)cc2)C(=O)N1Nc1ccccc1 | 105% (active)
24 | COCCSc1nnc(NC(=O)c2cc(OC)c(OC)cc2[N+](=O)[O-])s1 | 7.25% (inactive)
25 | Cc1ccc(Cc2c(-c3ccco3)nc3ccc(Cl)cn23)cc1 | 2.16% (inactive)
26 | Nc1nc2cc(Cl)ccc2n1N | -1.93% (inactive)
27 | COc1ccc(-c2ccc(C(=O)NC(C)C)c3occc23)c(C)c1 | -11.5% (inactive)
28 | O=C1c2ccccc2C2=Nc3ccccc3SC(c3ccccc3F)C12 (stereo not drawn) | 50.8% (active)
29 | COc1ccc(OC)c(C(=O)NC(CC(N)=O)c2ccc(N3CCC(N4CCCCC4)CC3)c([N+](=O)[O-])c2)c1 (stereo not drawn) | 0.66% (inactive)
30 | Cc1cccc2nc(CSc3nc4[nH]ncc4c(=O)n3-c3cccc(Cl)c3)cc(=O)n12 | 38.6% (inactive)
31 | CCC(=O)c1ccc(OCC(=O)Nc2ccc(N3CCCCC3)cc2)cc1 | -13.9% (inactive)
32 | NCCCC[C@@H]1NC(=O)[C@H](CCC(=O)O)NC(=O)c2cc([N+](=O)[O-])cc(I)c2NCC[C@@H](C(N)=O)NC1=O | 4.12% (inactive)
33 | CCOC(=O)C1=CC[C@@H](c2ccccc2)N(S(=O)(=O)c2ccc(C)cc2)[C@H]1c1cccc(OC)c1 | 14.6% (inactive)
34 | Cn1c2ccccc2c(=O)c2c(=O)n(Cc3ccco3)c(COc3ccccc3)nc21 | 50.5% (active)
35 | CCNC(=O)C1(C)CCCN(C(=O)c2c(C)noc2C)C1 (stereo not drawn) | -5.02% (inactive)
36 | O=S1(=O)CC(N2CCC(Cc3ccccc3)CC2)CN1Cc1ccccc1 (stereo not drawn) | -15.6% (inactive)
37 | CCCOc1ccc(/C=N/NC(=O)C2CC2)c(OCCC)c1 | -4.16% (inactive)
38 | CCc1ccc(CNC(=O)C2CC(=O)N(CCc3ccc(C)cc3)C2)cc1 (stereo not drawn) | 7.77% (inactive)
39 | COc1ccc(NC(=O)Cn2c(-c3ccc(OC)cc3)cn(-c3ccc(C)cc3)c2=O)cc1 | -103% (inactive)
40 | O=C(Cc1csc(Nc2nc(=S)[nH]c3ccccc23)n1)NCCCN1CCN(c2cccc(Cl)c2)CC1 | 53.1% (active)

Row | SMILES | inhibition
41 | c1ccc(Cc2c(-c3ccco3)nc3c4ccccc4ccn23)cc1 | -310% (inactive)
42 | CC(C)COC(=O)C1C2C=CC3(CN(C(C)c4ccc(Br)cc4)C(=O)C13)O2 (stereo not drawn) | 6.1% (inactive)
43 | Cc1nc2c(OCc3ccc(Cl)cc3)cccn2c1N(C)Cc1cccs1 | 6.73% (inactive)
44 | COc1ccc(-c2ccc(C(=O)NCCN3CCOCC3)c3occc23)c(C)c1 | -2.5% (inactive)
45 | CC(C)Oc1c(Br)cc(Br)cc1/C=N/NC(N)=S | 48.7% (inactive)
46 | CN(C)CCNC(=O)c1ccc(Cl)c2cc3ccccc3nc12 | 102% (active)
47 | CCOC(=O)c1cc(-c2sc(NC(=O)c3ccccc3)nc2C)n(Cc2ccccc2)n1 | -5.67% (inactive)
48 | COc1cccc(-c2ccc3c(c2)N(Cc2ccccc2OC)C(=O)C(C)S3)c1 (stereo not drawn) | -0.98% (inactive)
49 | CC(=O)Nc1c2c(nn1-c1cccc(C)c1)CSC2 | 1.92% (inactive)
50 | CCCCCCCCCCOC(=O)Cn1c(COc2cccc(OC)c2)[n+](C)c2ccccc21 | 102% (active)
51 | O=C(NCC(=O)N1CCN(c2ccccc2F)CC1)c1cccs1 | -57% (inactive)
52 | CCN1CCCC1CNC(=O)c1cc2c(=O)n(C)c3ccccc3c2n1C (stereo not drawn) | -10.3% (inactive)
53 | O=C1/C(=C\c2ccc(O)cc2)CCC1CNc1ccc(Cl)cc1 (stereo not drawn) | 93.8% (active)
54 | CC(C)(CCl)C(=O)Nc1ccc(Sc2ccc(F)cc2)cc1 | -14% (inactive)
55 | COc1ccccc1NC(=O)Nc1nc(CC(=O)Nc2ccccc2F)cs1 | 4.34% (inactive)
56 | O=C(CSc1nnc(COc2ccc(Cl)cc2)n1Cc1ccco1)N1CCNC1=O | 6.82% (inactive)
57 | COc1ccc(CC(N)c2csc(NC(=O)Cc3ccccc3)n2)cc1 (stereo not drawn) | 49.7% (inactive)
58 | CC1(C(=O)NS(=O)(=O)c2cccc(F)c2)CCN1C(=O)c1cccc2ccccc12 (stereo not drawn) | -0.5% (inactive)

From PubChem BioAssay AID588405 (Sanford-Burnham Center for Chemical Genomics, 2011)
